# Laboratory results published in the supplement of paper PMC4022240.
# ± gives the standard deviation.
# T1: HaloTag-ATRX ADD domain (163-292)
# T1 chain: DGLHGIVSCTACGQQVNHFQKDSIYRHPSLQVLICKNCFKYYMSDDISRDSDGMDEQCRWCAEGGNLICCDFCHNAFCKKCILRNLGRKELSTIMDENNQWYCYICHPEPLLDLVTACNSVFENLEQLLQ
# How the values were obtained:
# Test in all cases: peptide microarray binding signal (635 nm), min-max normalized on array (fraction of array maximum); higher = stronger binding
# Conditions in all cases: peptide region: H3 1-13
# [1] = biological target: T1, HaloTag-ATRX ADD domain (163-292)
# Experimental: (§1)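 Histone 13-mer peptides were synthesized as cellulose conjugates with a C-terminal 20-atom PEG linker and printed in triplicate on nitrocellulose. The sequence given is the unmodified backbone; PTMs (Kme1/2/3, Kac, Sph/Tph, Rme/Rme2a/Rme2s, Rcit) are listed in the label and the 'peptide modifications' condition. Slides were probed at 4 °C for 1 h with biotin-labelled (HQ)5-HaloTag reader fusions (ATRX-ADD, ING2-PHD) then streptavidin-Alexa647, or with rabbit histone antibodies then anti-rabbit Alexa647. The mean 635 nm signal of the triplicate spots was scaled 0-1 between the lowest and highest values on each array.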
# [2] = biological target: HaloTag-ING2 PHD (mouse Ing2 200-280)
# Experimental: as §1
# [3] = biological target: anti-H3K4me3 antibody ab8580
# Experimental: as §1
# [4] = biological target: anti-H3K9me3 antibody ab8898
# Experimental: as §1
# [5] = peptide modifications: H3T6ph H3R8me2a, binder concentration: 1:2,000 dilution
# [6] = peptide modifications: H3T6ph H3R8me2a, binder concentration: 1:10,000 dilution
# [7] = peptide modifications: H3T3ph H3K4me3, binder concentration: 1:2,000 dilution
# [8] = peptide modifications: H3T3ph H3K4me3, binder concentration: 1:10,000 dilution
# [9] = peptide modifications: H3T6ph H3K9me2, binder concentration: 1:2,000 dilution
# [10] = peptide modifications: H3T6ph H3K9me2, binder concentration: 1:10,000 dilution
# [11] = peptide modifications: H3T6ph H3K9me1, binder concentration: 1:2,000 dilution
# [12] = peptide modifications: H3T6ph H3K9me1, binder concentration: 1:10,000 dilution
# [13] = peptide modifications: H3T6ph, binder concentration: 1:2,000 dilution
# [14] = peptide modifications: H3T6ph, binder concentration: 1:10,000 dilution
# [15] = peptide modifications: H3T3ph H3K4me2, binder concentration: 1:2,000 dilution
# [16] = peptide modifications: H3T3ph H3K4me2, binder concentration: 1:10,000 dilution
# [17] = peptide modifications: H3T6ph H3R8me2s, binder concentration: 1:2,000 dilution
# [18] = peptide modifications: H3T6ph H3R8me2s, binder concentration: 1:10,000 dilution
# [19] = peptide modifications: H3T3ph H3K9me2, binder concentration: 1:2,000 dilution
# [20] = peptide modifications: H3T3ph H3K9me2, binder concentration: 1:10,000 dilution
# [21] = peptide modifications: H3T3ph H3K9me1, binder concentration: 1:2,000 dilution
# [22] = peptide modifications: H3T3ph H3K9me1, binder concentration: 1:10,000 dilution
# [23] = peptide modifications: H3T3ph H3K9me3, binder concentration: 1:2,000 dilution
# [24] = peptide modifications: H3T3ph H3K9me3, binder concentration: 1:10,000 dilution
binder,measurement,setting,value
ARTKQTARKSTGG [H3 1-13 A R T K Q Tph A Rme2a K S T G G],peptide microarray binding signal,"[1]; peptide modifications: H3T6ph H3R8me2a, binder concentration: 50 nM",0.00677 ± 0.00082
same,peptide microarray binding signal,"[1]; peptide modifications: H3T6ph H3R8me2a, binder concentration: 500 nM",0.0179 ± 0.002
same,peptide microarray binding signal,"[2]; peptide modifications: H3T6ph H3R8me2a, binder concentration: 10 nM",0.00961 ± 0.00061
same,peptide microarray binding signal,"[2]; peptide modifications: H3T6ph H3R8me2a, binder concentration: 100 nM",0.054 ± 0.0051
same,peptide microarray binding signal,[3]; [5],0.00166 ± 0.00015
same,peptide microarray binding signal,[3]; [6],0.0012 ± 1.2e-05
same,peptide microarray binding signal,[4]; [5],0.00384 ± 0.00058
same,peptide microarray binding signal,[4]; [6],0.00185 ± 6.1e-05
ARTKQTARKSTGG [H3 1-13 A R Tph Kme3 Q T A R K S T G G],peptide microarray binding signal,"[1]; peptide modifications: H3T3ph H3K4me3, binder concentration: 50 nM",0.00583 ± 0.0002
same,peptide microarray binding signal,"[1]; peptide modifications: H3T3ph H3K4me3, binder concentration: 500 nM",0.0119 ± 0.00039
same,peptide microarray binding signal,"[2]; peptide modifications: H3T3ph H3K4me3, binder concentration: 10 nM",0.0508 ± 0.0034
same,peptide microarray binding signal,"[2]; peptide modifications: H3T3ph H3K4me3, binder concentration: 100 nM",0.103 ± 0.049
same,peptide microarray binding signal,[3]; [7],0.277 ± 0.065
same,peptide microarray binding signal,[3]; [8],0.724 ± 0.2
same,peptide microarray binding signal,[4]; [7],0.055 ± 0.0067
same,peptide microarray binding signal,[4]; [8],0.017 ± 0.00063
ARTKQTARKSTGG [H3 1-13 A R T K Q Tph A R Kme2 S T G G],peptide microarray binding signal,"[1]; peptide modifications: H3T6ph H3K9me2, binder concentration: 50 nM",0.00674 ± 3.8e-05
same,peptide microarray binding signal,"[1]; peptide modifications: H3T6ph H3K9me2, binder concentration: 500 nM",0.0151 ± 0.00044
same,peptide microarray binding signal,"[2]; peptide modifications: H3T6ph H3K9me2, binder concentration: 10 nM",0.0226 ± 0.0028
same,peptide microarray binding signal,"[2]; peptide modifications: H3T6ph H3K9me2, binder concentration: 100 nM",0.0292 ± 0.0053
same,peptide microarray binding signal,[3]; [9],0.00732 ± 0.0017
same,peptide microarray binding signal,[3]; [10],0.0124 ± 0.0021
same,peptide microarray binding signal,[4]; [9],0.0419 ± 0.0095
same,peptide microarray binding signal,[4]; [10],0.0174 ± 0.00085
ARTKQTARKSTGG [H3 1-13 A R T K Q Tph A R Kme S T G G],peptide microarray binding signal,"[1]; peptide modifications: H3T6ph H3K9me1, binder concentration: 50 nM",0.00721 ± 0.00059
same,peptide microarray binding signal,"[1]; peptide modifications: H3T6ph H3K9me1, binder concentration: 500 nM",0.0115 ± 0.00096
same,peptide microarray binding signal,"[2]; peptide modifications: H3T6ph H3K9me1, binder concentration: 10 nM",0.0206 ± 0.0028
same,peptide microarray binding signal,"[2]; peptide modifications: H3T6ph H3K9me1, binder concentration: 100 nM",0.0319 ± 0.0032
same,peptide microarray binding signal,[3]; [11],0.00568 ± 0.0013
same,peptide microarray binding signal,[3]; [12],0.0686 ± 0.046
same,peptide microarray binding signal,[4]; [11],0.00584 ± 0.00057
same,peptide microarray binding signal,[4]; [12],0.00582 ± 0.00014
ARTKQTARKSTGG [H3 1-13 A R T K Q Tph A R K S T G G],peptide microarray binding signal,"[1]; peptide modifications: H3T6ph, binder concentration: 50 nM",0.004044 ± 1.6e-05
same,peptide microarray binding signal,"[1]; peptide modifications: H3T6ph, binder concentration: 500 nM",0.009 ± 0.00047
same,peptide microarray binding signal,"[2]; peptide modifications: H3T6ph, binder concentration: 10 nM",0.0046 ± 0.00047
same,peptide microarray binding signal,"[2]; peptide modifications: H3T6ph, binder concentration: 100 nM",0.0195 ± 0.002
same,peptide microarray binding signal,[3]; [13],0.000793 ± 7.5e-05
same,peptide microarray binding signal,[3]; [14],0.000285 ± 3.1e-06
same,peptide microarray binding signal,[4]; [13],0.000755 ± 2.9e-05
same,peptide microarray binding signal,[4]; [14],0.000288
ARTKQTARKSTGG [H3 1-13 A R Tph Kme2 Q T A R K S T G G],peptide microarray binding signal,"[1]; peptide modifications: H3T3ph H3K4me2, binder concentration: 50 nM",0.00555 ± 0.0001
same,peptide microarray binding signal,"[1]; peptide modifications: H3T3ph H3K4me2, binder concentration: 500 nM",0.00891 ± 0.00073
same,peptide microarray binding signal,"[2]; peptide modifications: H3T3ph H3K4me2, binder concentration: 10 nM",0.0132 ± 0.0013
same,peptide microarray binding signal,"[2]; peptide modifications: H3T3ph H3K4me2, binder concentration: 100 nM",0.0916 ± 0.0043
same,peptide microarray binding signal,[3]; [15],0.0195 ± 0.0045
same,peptide microarray binding signal,[3]; [16],0.024 ± 0.0033
same,peptide microarray binding signal,[4]; [15],0.0022 ± 0.00054
same,peptide microarray binding signal,[4]; [16],0.00185 ± 8e-05
ARTKQTARKSTGG [H3 1-13 A R T K Q Tph A Rme2s K S T G G],peptide microarray binding signal,"[1]; peptide modifications: H3T6ph H3R8me2s, binder concentration: 50 nM",0.0201 ± 0.0019
same,peptide microarray binding signal,"[1]; peptide modifications: H3T6ph H3R8me2s, binder concentration: 500 nM",0.0152 ± 0.0026
same,peptide microarray binding signal,"[2]; peptide modifications: H3T6ph H3R8me2s, binder concentration: 10 nM",0.0119 ± 0.00043
same,peptide microarray binding signal,"[2]; peptide modifications: H3T6ph H3R8me2s, binder concentration: 100 nM",0.0145 ± 0.00066
same,peptide microarray binding signal,[3]; [17],0.00287 ± 9.2e-05
same,peptide microarray binding signal,[3]; [18],0.000571
same,peptide microarray binding signal,[4]; [17],0.0029 ± 6.7e-05
same,peptide microarray binding signal,[4]; [18],0.00646 ± 0.0018
ARTKQTARKSTGG [H3 1-13 A R Tph K Q T A R Kme2 S T G G],peptide microarray binding signal,"[1]; peptide modifications: H3T3ph H3K9me2, binder concentration: 50 nM",0.0107 ± 0.00063
same,peptide microarray binding signal,"[1]; peptide modifications: H3T3ph H3K9me2, binder concentration: 500 nM",0.0409 ± 0.02
same,peptide microarray binding signal,"[2]; peptide modifications: H3T3ph H3K9me2, binder concentration: 10 nM",0.0306 ± 0.0047
same,peptide microarray binding signal,"[2]; peptide modifications: H3T3ph H3K9me2, binder concentration: 100 nM",0.0365 ± 0.018
same,peptide microarray binding signal,[3]; [19],0.0117 ± 0.0018
same,peptide microarray binding signal,[3]; [20],0.0191 ± 0.0097
same,peptide microarray binding signal,[4]; [19],0.0295 ± 0.0016
same,peptide microarray binding signal,[4]; [20],0.013 ± 0.0018
ARTKQTARKSTGG [H3 1-13 A R Tph K Q T A R Kme S T G G],peptide microarray binding signal,"[1]; peptide modifications: H3T3ph H3K9me1, binder concentration: 50 nM",0.00815 ± 8.5e-05
same,peptide microarray binding signal,"[1]; peptide modifications: H3T3ph H3K9me1, binder concentration: 500 nM",0.0174 ± 0.0014
same,peptide microarray binding signal,"[2]; peptide modifications: H3T3ph H3K9me1, binder concentration: 10 nM",0.0307 ± 0.0023
same,peptide microarray binding signal,"[2]; peptide modifications: H3T3ph H3K9me1, binder concentration: 100 nM",0.0507 ± 0.004
same,peptide microarray binding signal,[3]; [21],0.00859 ± 0.0018
same,peptide microarray binding signal,[3]; [22],0.0167 ± 0.0032
same,peptide microarray binding signal,[4]; [21],0.00692 ± 0.00099
same,peptide microarray binding signal,[4]; [22],0.0053 ± 0.00068
ARTKQTARKSTGG [H3 1-13 A R Tph K Q T A R Kme3 S T G G],peptide microarray binding signal,"[1]; peptide modifications: H3T3ph H3K9me3, binder concentration: 50 nM",0.0613 ± 0.011
same,peptide microarray binding signal,"[1]; peptide modifications: H3T3ph H3K9me3, binder concentration: 500 nM",0.122 ± 0.03
same,peptide microarray binding signal,"[2]; peptide modifications: H3T3ph H3K9me3, binder concentration: 10 nM",0.0186 ± 0.0018
same,peptide microarray binding signal,"[2]; peptide modifications: H3T3ph H3K9me3, binder concentration: 100 nM",0.0397 ± 0.0029
same,peptide microarray binding signal,[3]; [23],0.122 ± 0.066
same,peptide microarray binding signal,[3]; [24],0.0819 ± 0.021
same,peptide microarray binding signal,[4]; [23],0.459 ± 0.036
same,peptide microarray binding signal,[4]; [24],0.387 ± 0.046
